High-throughput results (PubChem)
An excerpt weighted towards active compounds, which were near 3.1% of everything screened.
Peg3 promoter = Peg3 promoter-driven luciferase inhibitors, primary screen, cell-based, HeLa, luciferase luminescence; HeLa PEG-Prom luciferase reporter, overnight; inhibition, % at 20 µM; 360,000 tested, 1.7% active;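 active = inhibition of at least 50% at 20 µM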
PPC-1+TRAIL kill = compounds killing PPC-1 cancer cells with TRAIL present, primary screen, TRAIL potentiator project, ATPLite luminescence, uHTS; PPC-1 cells + TRAIL, ATPLite viability luminescence; cell killing (% activity), % at 4 µM or 5 µM; 220,000 tested, 0.41% active; AID 1443, 2008;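 active = cell killing above 50% in the first pass at 4 µM, then a duplicate retest at 5 µM averaging 50% or more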;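 note: plate controls were cells with TRAIL plus DMSO for no effect and medium-only wells lacking cells for full effect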
TRAIL sens C8 = viability loss with TRAIL in NB7+C8 cells, primary screen, TRAIL sensitizer project, cell-based, ATPlite luminescence | inhibition (viability loss, TRAIL sensitization), % at 10 µM | 360,000 tested, 1% active;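 active = compounds causing at least 50% loss of cell viability in the single-dose screen, relative to plate controls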
CF NFkB inh = inhibitors of PAF-induced NF-kB signaling, primary screen, cell-based, GFP fluorescence, uHTS | 360,000 tested, 0.86% active | KKLEB NF-kB-GFP reporter, GFP fluorescence overnight | inhibition, % at 5 µM | AID 588850, 2011;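 active = at least 50% inhibition at 5 µM, scaled per plate between neutral and stimulator controls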;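 note: PAF is a Pseudomonas aeruginosa culture filtrate used as stimulus; plate controls were PAF-stimulated DMSO wells for no effect and unstimulated DMSO wells for full effect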
KKLEB tox = cytotoxicity in KKLEB CF airway cells, primary screen, cytotoxicity control for CF NF-kB inhibitor project, cell-based, uHTS, fluorescence assay plates; KKLEB CF airway cells viability, ATPlite luminescence, overnight; hits give low values; cells stimulated with P. aeruginosa culture filtrate; activity change (cytotoxicity), % at 5 µM; 360,000 tested, 0.36% active; AID 602141, 2011;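 active = corrected activity change at or below -50% at 5 µM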
HIF-2a block = HIF-2a reporter inhibitors, primary screen, luminescence, 786-0 RCC cells | inhibition, % at 18.8 µM | AID 624352, 2012 | 360,000 tested, 0.72% active | 786-0 RCC cells HIF-2a reporter, luciferase luminescence, overnight;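 active = inhibition of the luminescence signal of 40% or more relative to plate controls, in a single-dose primary screen at 18.75 µM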
* = called active by the depositor; x = no result given.

SMILES	Peg3 promoter	PPC-1+TRAIL kill	TRAIL sens C8	CF NFkB inh	KKLEB tox	HIF-2a block
COc1cc2cc3c(N)c(C(=O)Nc4sc(C)c(C)c4C#N)sc3nc2cc1OC	25.2	9.4	26.2	89.4*	-99.5*	-5.5
CC(=O)ON=C1C=CC(=C(C#N)c2ccccc2)C=C1	29.3	x	18.3	79.9*	-39.3	-16.9
O=C(Nc1ccnn1C1CCNCC1)c1ccc2c(c1)OCO2	-1.4	x	-13.3	-0.3	11.0	-5.6
COc1ccc(-[n+]2c(C)cc(/C=C3\Sc4ccccc4N3C)cc2C)cc1	114.7*	34.7	3.4	-81.6	-31.2	53.1*
O=C(c1cccc(S(=O)(=O)N2CCc3ccccc32)c1)N1CCN(c2ccccc2)CC1	25.6	x	9.7	15.0	12.4	-13.9
O=C(CC(SCCO)c1ccc([N+](=O)[O-])cc1)c1ccco1 (stereo not drawn)	71.9*	x	-1.8	41.9	-15.8	-9.8
Cc1cc2c(=Cc3ccc(N(C)C)cc3)c3ccccc3n2[n+]1C	97.0*	x	31.3	-131.9	7.3	68.9*
Cc1ccn2cc(C(=O)Nc3cccc(C(=O)NC4CC4)c3)nc2c1	-173.7	x	54.2*	15.9	-11.1	-125.1
COc1ccc(-c2nn(-c3ccccc3)cc2C(=O)n2nnc3ccccc32)cc1	55.5*	11.4	-6.0	29.9	-25.3	15.9
c1ccc(CSc2ncnc3sccc23)cc1	-63.4	-15.4	-1.4	8.4	-7.1	-110.9
COc1ccc(-c2n[nH]c(C)c2-c2ccc(Cl)cc2)c(O)c1OC	72.1*	25.0	5.5	-7.9	-26.0	14.7
O=C(CCCn1c(=O)c2ccccc2n(Cc2ccccc2)c1=O)NCc1ccco1	26.8	-1.0	3.0	4.1	0.4	14.9
Cc1ccc(NC(=S)NNC(=S)Nc2cccc(C(F)(F)F)c2)cc1	-9.9	4.7	2.1	2.6	-21.5	-51.2
COc1ccc(C(=O)O/N=C(/c2ccccc2)c2ccncc2)cc1	-61.8	14.9	-10.7	-16.4	8.7	-91.0
CC12CCC(=O)C=C1CCC1C3CC(O)C(O)(C(=O)CO)C3(C)CC(O)C12F (stereo not drawn)	-5.8	x	-5.9	78.4*	-6.7	12.5
Cc1cc(/C=N/n2cnnc2)c(C)n1-c1ccc(OCc2ccc(Cl)cc2Cl)cc1	40.5	23.0	17.6	-2.2	-2.7	80.8*
COc1ccc(CN2CCN(Cc3c[nH]c4ccccc34)CC2)cc1OC	-21.1	x	15.6	1.5	4.7	19.9
O=C(COc1ccc2ccccc2c1Br)Nc1ncn[nH]1	-201.7	-10.1	62.1*	-11.1	-15.3	-132.3
COc1ccc2c(/C=N/Nc3ccc(C(=O)O)cc3)c[nH]c2c1	-184.1	x	20.6	8.0	5.6	-143.1
Cc1nnc(NCc2n[nH]c(=O)c3ccccc23)c2ccccc12	106.4*	-15.2	-15.8	-8.8	4.5	-41.7
Oc1ccccc1-c1cc(-c2ccccc2)no1	-256.2	16.7	44.6*	-4.7	-8.8	-227.6
O=C(CSc1nnc(NC(=O)c2ccccc2F)s1)Nc1ccccc1F	-211.8	44.6	58.5*	-14.7	-0.8	-193.9
COc1ccc(Br)cc1CN1CCN(Cc2c[nH]c3ccccc23)CC1	52.0*	x	-3.5	10.1	-4.8	15.7
COc1ccc(S(=O)(=O)N2CCCCC2)cc1C(=O)N1CCCC1	9.1	x	-2.7	-2.8	22.9	9.5
CCN=C1NN=C(c2cc(C)n(Cc3ccco3)c2C)CS1	39.1	28.1	7.7	-9.7	3.6	67.5*
SMILES	Peg3 promoter	PPC-1+TRAIL kill	TRAIL sens C8	CF NFkB inh	KKLEB tox	HIF-2a block
COc1ccc(C(=O)c2sc(Nc3ccccc3)nc2N)cc1OC	78.1*	x	18.2	49.5	-7.0	-74.3
COC(=O)CCC(C)C1CCC2C3C(OC(C)=O)CC4CC(O)CCC4(C)C3CC(O)C12C (stereo not drawn)	8.1	x	2.6	9.2	-0.2	11.4
CCOc1ccc(-c2nnc(-c3ccccc3)o2)cc1	-45.3	27.2	58.1*	-1.6	-14.4	-30.9
Cc1ccnc(NC(=O)c2ccc(Br)s2)c1	-275.3	x	55.2*	-3.2	-3.7	-298.1
O=C(/C=C/c1ccccc1)Nc1ccc2c(c1)OCCO2	-178.9	x	74.7*	13.3	-33.2	-171.5
C/C(=N\NC(=O)c1csc(C)c1C)c1ccco1	-70.0	41.1	54.9*	-7.7	5.3	-69.2
COc1ccc(OC)c(-c2nc(C(=O)NCC3CCCO3)cc3c2[nH]c2ccccc23)c1 (stereo not drawn)	25.4	x	5.2	17.8	-1.1	20.0
CCOC(=O)CCc1c(C)c2ccc(OCc3cc([N+](=O)[O-])ccc3OC)cc2oc1=O	-0.3	-5.6	11.1	3.2	-54.1*	18.1
Cc1ccc(-c2nc(N/N=C/c3cccc([N+](=O)[O-])c3)c3ccccc3n2)cc1	-86.0	x	64.5*	-24.1	-33.5	-109.6
CC(=O)Nc1ccc(NC(=O)CC2(CC(=O)N3CCOCC3)CCCC2)cc1	-5.7	x	-3.1	6.1	15.0	13.1
Cc1ccc(O)c(-c2cc(-c3ccc(F)cc3)no2)c1	-306.9	x	68.9*	-7.3	-37.5	-277.4
O=C(O)CC(C(=O)Nc1ccc(Cl)cc1)N1CCCCCC1 (stereo not drawn)	16.4	x	-0.3	1.8	0.6	18.9
CC1CCN(CCNC(=O)c2ccc3c(=O)n(Cc4ccc(Cl)cc4)c(=S)[nH]c3c2)CC1	94.5*	x	69.1*	-5.1	-12.5	30.3
COc1ccc(NC(=S)N(CCN(C)C)C(C)c2ccncc2)cc1Cl (stereo not drawn)	54.3*	-3.9	-1.5	-6.6	4.7	2.7
CCc1nc(N2CCN(C(C)=O)CC2)c2c3c(sc2n1)CC(C(C)(C)C)CC3 (stereo not drawn)	34.4	x	31.6	33.2	-35.3	5.3
CC(C)(C)n1nc(Cc2cccc3ccccc23)c2c(N)ncnc21	44.3	x	6.6	50.4*	0.9	33.9
CC(=Cc1ccccc1)C(=O)c1ccccc1	-13.6	x	-6.1	-11.0	6.5	1.1
O=C1c2ccccc2C(c2nnnn2-c2ccc3c(c2)OCCO3)N1C1CC1 (stereo not drawn)	x	x	-4.9	x	x	-3.6
